PubChem BioAssay (NCI)
About 79,000 compounds went through this panel and 15% of them were active in at least one assay; those are over-represented in the sample as a whole. A number with no mark means an inactive call. Calls of active or inactive are those of the source. Cut-off read from the data, not from the text of the source: active = growth inhibition above about 70%; inactive = the rest.

Experiment: NCI Yeast Anticancer Drug Screen. Data for the sgs1 mgt1 strain (AID 161);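 note: 0% = growth of cultures given vehicle only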
Settings: S. cerevisiae sgs1 mgt1 strain, at 50.0 µM, hits give high values
In short: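 This yeast growth screen uses a strain with defined DNA-repair lesions; compound-treated growth is compared with vehicle-treated growth.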

**Q.** For `CSc1nc(=O)cc(N)n1C`, which growth inhibition is on record?
**A.** 9.55%

**Q.** Which growth inhibition does the source give for `CCOC(=O)C(NC(=O)Cc1ccccc1)C(=O)OCC` here?
**A.** -0.75%

**Q.** With `COc1ccc(C(=O)C(CN(C)C)CN(C)C)cc1OC` as the compound, how does the growth inhibition read?
**A.** -14.1%

**Q.** For `CS(=O)(=O)/C=C/c1ccccc1`, which growth inhibition is on record?
**A.** -7.35%

**Q.** Which growth inhibition does the source give for `Clc1ccc2sc3c(c2c1)CCNC3` here?
**A.** -6.75%

**Q.** With `CCS(=O)(=O)c1ccc(NC(=O)OC2CCCCCC2)cc1` as the compound, how does the growth inhibition read?
**A.** 25.8%

**Q.** For `CC(C)c1ccc(C(O)C2CC2)cc1` (configuration not stated), which growth inhibition is on record?
**A.** -15.2%

**Q.** Which growth inhibition does the source give for `Nc1ccc(C(=O)CC(=O)c2cccc([N+](=O)[O-])c2)cc1` here?
**A.** 39.4%

**Q.** Which growth inhibition does the source give for `CC(C)(Cc1ccc(Cl)cc1)NC(N)=O` here?
**A.** -21.4%

**Q.** With `CSc1ccc(NC(=O)Nc2ccc(Cl)cc2C(=O)c2ccccc2)cc1` as the compound, how does the growth inhibition read?
**A.** 93.7% (active)

**Q.** For `Cc1nc2c(cc1C(=O)N/N=C/c1ccc([N+](=O)[O-])cc1)c(=O)n(C)c(=O)n2C`, which growth inhibition is on record?
**A.** -11.9%

**Q.** With `CC#Cc1c(C#CC)c(OC)c2c(c1OC)C(=O)c1ccccc1C2=O` as the compound, how does the growth inhibition read?
**A.** -26.2%

**Q.** For `CN(C)c1ccc(/C=N\NC(=S)Nc2ccc3cn[nH]c3c2)cc1`, which growth inhibition is on record?
**A.** -1.15%

**Q.** With `CNc1nc2c(s1)c1c(O)c3c(O)c(C)c4c(c32)C(=O)C(C)(O/C=C/C(OC)C(C)C(OC(C)=O)C(C)C(O)C(C)C(O)C(C)/C=C/C=C(/C)C(=O)N1)O4` (configuration not stated) as the compound, how does the growth inhibition read?
**A.** 9.1%

**Q.** For `Nc1nc2ccc([N+](=O)[O-])cc2s1`, which growth inhibition is on record?
**A.** 10.8%

**Q.** With `O=S(Nc1ccc(Br)cc1)c1ccccc1` (configuration not stated) as the compound, how does the growth inhibition read?
**A.** 5.65%

**Q.** For `O=C(CNC(=O)C(CO)NC(=O)OCc1ccccc1)OCc1ccccc1` (configuration not stated), which growth inhibition is on record?
**A.** 9.35%
